Chronic BCR inh = blocks chronic active B-cell receptor signaling. ABC-DLBCL IkBa-CBG/CBR reporter, luminescence ratio, 4 h. Potency, µM (titrated, usually from 46.1 µM), hits mostly inhibitors. 340,000 compounds, 0.05% hits. AID 493014; active = well fitted inhibition curve with a large enough effect in the signal ratio, with a control signal flat, not every such curve was filed as active; inconclusive = small, poorly fitted or top-dose-only effect, or effect the other way, or a change in a side signal; the % refers to the signal ratio
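Concentration-response series (up to 46 uM) were applied to TMD8 dual-reporter cells for 4 h at 37C with doxycycline. Green/red ratio, after filter-overlap correction, defined %Activity; red signal alone was normalised to basal cells and zero luminescence.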
IL-1B inflam inh = blocks inflammasome-driven IL-1 beta release; THP-1 LPS/ATP IL-1B secretion, AlphaLISA, 16 h; active compounds read low; activity change, % at 57.5 µM; 360,000 compounds, 4.7% hits; in the data active = activity change below about -50%; inconclusive = mostly about -30% to -49%
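Secreted IL-1B measured by AlphaLISA bead assay after 16 h compound exposure of THP-1 cells; compounds (final up to 57.5 uM) added 1 h before LPS (250 ng/mL) and ATP (1.25 mM) stimulation; lower signal means less secretion.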
TDP1 cell CPT = DT40-hTDP1 cell growth loss with CPT; chicken DT40 Tdp1-/-;hTDP1 cells + 20 nM CPT, ATP luminescence, 48 h; Potency, µM (titrated, usually from 46.2 µM), hits mostly inhibitors; 420,000 compounds, 12% hits; note: nearly all actives have a fitted effect of over 55% in size
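Chicken DT40 Tdp1-/- cells complemented with human TDP1, 400 cells/well, exposed to compounds plus 20 nM camptothecin for at least 48 h at 37 C; viability read as ATP content by CellTiter-Glo luminescence.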
MCF10A rerep = induces DNA re-replication in MCF 10a normal breast cells; MCF 10A DNA re-replication, Hoechst nuclear intensity, 48 h; Potency, µM (highest dose often 46.1 µM), hits mostly activators; 350,000 compounds, 2.9% hits; note: nearly all actives have a fitted effect of over 50% in size
DT40 TDP1 no CPT = qHTS for Inhibitors of human tyrosyl-DNA phosphodiesterase 1 (TDP1): qHTS in cells in absence of CPT | Potency, µM (titrated, usually from 46.2 µM), actives largely listed as inhibitors | 420,000 compounds, 15% hits | DT40 Tdp1-/- hTDP1 cells, no CPT, ATP luminescence, 48 h | AID 686978, 2013; note: nearly all actives have a fitted effect of over 55% in size
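Seeded 400 DT40-hTDP1 cells/well (vehicle DMSO, no 20 nM CPT); pinned compounds; ≥48 hr at 37 °C; CellTiter-Glo luminescence as viability measure.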
SW480 rerep = inducers of DNA re-replication in SW480 colon cancer cells; 340,000 compounds, 1.8% hits; SW480 DNA re-replication, Hoechst DNA content imaging, 48 h; Potency, µM (titrated, usually from 46.1 µM), actives largely listed as activators; AID 624297; note: nearly all actives have a fitted effect of over 55% in size
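Compounds, transferred as 23 nL by pin tool, were incubated with cells for 48 hr; DNA content per nucleus was then quantified by Hoechst staining and fluorescence plate imaging.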
A number is an active result; - = inactive; ? = inconclusive; . = not tested or not shown; ! = repeats disagree; [ ] = remark or other dose. Shown are actives, neighbours in structure and some others; about 19% of the full set was active somewhere. Unless noted, calls come from the whole dose curve; as a rule, active = well fitted curve in the direction sought with a large enough effect; inconclusive = small, poorly fitted or top-dose-only effect, or another doubt; inactive = no such curve, though single readings can be large; an effect the other way counts as inactive or inconclusive.

SMILES | Chronic BCR inh | IL-1B inflam inh | TDP1 cell CPT | MCF10A rerep | DT40 TDP1 no CPT | SW480 rerep
CCOP(=S)(OCC)SCSc1ccc(Cl)cc1 | . | . | - | . | - | .
COC(=O)C1=C(c2ccc(-c3ccccc3)c(F)c2)C[C@@H]2CC[C@H]1N2C(=O)NC1Cc2ccccc2C1 | ? | - | ? | - | ? | 3.7µM
O=c1[nH]c(=O)n(-c2cccc3ccccc23)c(O)c1/C=N/N1CCCCCC1 | ? | - | - | - | - | -
N#Cc1c(Br)n(C2OC(CO)C(O)C2O)c2ncnc(N)c12 (configuration not stated) | . | -69 | 1.5µM | ? | 1.2µM | ?
COc1cc2c(cc1OC)CN(c1ccc([N+](=O)[O-])c(C(F)(F)F)c1)CC2 | ? | -51 | 16µM | ? | 21µM | -
C/C=C(/C)C(=O)OC1CC[C@]2(C)C3CCC4[C@]5(O)CC(O)[C@]6(O)C(CN7CC(C)CCC7[C@]6(C)O)[C@]5(O)C[C@@]42O[C@]13O (some centres not stated) | . | . | - | . | - | .
CC(C)(C)c1o[nH]c(=O)c1C[C@H](N)C(=O)O | . | . | - | . | - | .
O=C1NCN(c2ccccc2)C12CCN(C(c1nnnn1Cc1ccccc1)C1CC1)CC2 (configuration not stated) | . | - | ? | . | 21µM | .
CC1(CCCc2ccc(N(CCCl)CCCl)cc2)NC(=O)NC1=O (configuration not stated) | . | - | 0.41µM | . | 0.52µM | .
CCOC(=O)N1CCN(CC(O)COCCC23CC4CC(CC(C4)C2)C3)CC1 (configuration not stated) | - | - | 12µM | ? | 29µM | -
CCOC(=O)C1(CCOc2ccccc2)CCN(Cc2cnc(SC)nc2)CC1 | - | ? | ? | - | 18.4µM | ?
CC12CCC3C4CCC(=O)C(O)=C4CCC3C1CCC2OC(=O)CCC1CCCC1 (configuration not stated) | . | . | . | - | . | -
CCCN1C[C@H](C)N([C@H](c2ccc(C(=O)N(CC)CC)cc2)c2cccc(OC)c2)C[C@H]1C | . | . | - | . | - | .
CNCc1ccccc1 | . | . | - | - | ? | -
Nc1nnc(Sc2ncccc2[N+](=O)[O-])s1 | - | - | ? | - | 16.4µM | -
Cc1ccc(-c2nc3ccccc3c(=O)n2-c2ccccn2)cc1 | ? | - | ? | ? | ? | -
CCS(=O)(=O)c1nnnn1-c1ccccc1S(C)(=O)=O | ? | -97 | ? | ? | ? | ?
NCC[C@H](O)C(=O)N[C@@H]1C[C@H](N)[C@@H](O[C@H]2O[C@H](CN)[C@@H](O)[C@H](O)[C@H]2N)[C@H](O[C@@H]2O[C@H](CO)[C@@H](O)[C@H]2O)[C@H]1O | . | . | - | . | - | .
Cc1ccc(C2=NC(C)(C)N3C2C3c2ccc([N+](=O)[O-])cc2)cc1 (configuration not stated) | - | - | ? | - | 20.6µM | -
CCOc1ccccc1CN1CCCC(C(=O)c2cc(F)ccc2F)C1 (configuration not stated) | - | - | - | - | ? | -
N#CC1=C(N)Oc2c(c(=O)oc3ccccc23)C1c1cccnc1 (configuration not stated) | ? | - | - | - | - | -
CCn1c(C)[n+](CC(O)COCC2CC=CCC2)c2ccccc21 (configuration not stated) | - | - | 20.6µM | ? | 23.1µM | -
O=C1C=C2C=CC3C[C@@]2(O1)C1CCCCN31 (some centres not stated) | . | . | . | 21µM | . | ?
CN(C(=O)Oc1ccc(Cl)c2cccnc12)c1ccccc1 | - | - | - | - | - | -
O=C1NC(=O)C(=Cc2ccc(OCCOc3ccc([N+](=O)[O-])cc3)cc2)C(=O)N1 | - | -59 | ? | - | ? | -
SMILES | Chronic BCR inh | IL-1B inflam inh | TDP1 cell CPT | MCF10A rerep | DT40 TDP1 no CPT | SW480 rerep
Cc1ccccc1NP(=O)(Oc1ccccc1F)Oc1ccccc1F | - | - | - | - | ? | -
CCOc1ccc(NCc2cccn2-c2nnc(N3CCC(C(=O)NCC(C)c4ccccc4)CC3)s2)cc1 (configuration not stated) | . | . | 23.1µM | . | 8.2µM | .
COc1ccc(CNC(=O)Cn2c(=O)nc(-c3ccccc3F)c3cc(Cl)ccc32)cc1 | . | . | 1.46µM | . | 2.06µM | .
COc1ccc(OCC(=O)N2CCN(CCc3ccccn3)CC2)cc1 | . | . | - | . | - | .
CCCCOC(=O)c1ccccc1C(=O)OCCCC | - | - | - | - | - | -
CCN1CCN(Cc2ccc(NC(=O)c3cc(NC(=O)c4cc(C)on4)cc(OC)c3)cc2C(F)(F)F)CC1 | ? | -83! | 15µM | - | 16µM | ?
CCOC(=O)c1c(N)n(CCCOC(=O)c2ccco2)c2nc3ccccc3nc12 | - | - | 12µM | ? | 13µM | ?
O=C1C=C2C=C[C@@H]3CC2(O1)[C@H]1CCCCN31 | - | -96 | ? | - | 18µM | -
C[N+]1(C)C2CC(OC(=O)[C@H](CO)c3ccccc3)CC1C1OC12 (some centres not stated) | . | - | - | - | - | -
COC(=O)C1=C(c2ccc(OC)c(OC)c2)C[C@@H]2CC[C@H]1N2C(=O)NCCOc1ccccc1 | - | - | ? | ? | - | -
CCOc1ccc(NCc2cccn2-c2nnc(N3CCC(C(=O)NCc4ccc(C)cc4)CC3)s2)cc1 | . | . | 9.2µM | . | 7.31µM | .
O=C(c1ccco1)N1CCC2(CC1)CN(Cc1ccncc1)C2 | . | . | - | . | - | .
Cc1cc(OCC(=O)O)c2c3c(c(=O)oc2c1)CCCC3 | - | - | - | - | - | -

Assay outcomes deposited in PubChem by National Center for Advancing Translational Sciences (NCATS).
